Most compounds without a hit are left out; they make up all but 9.2% or so of the library.
Rab9 promoter act = qHTS Assay for Rab9 Promoter Activators. Huh7 Rab9 promoter-luciferase reporter, luminescence, 24 h. Potency, µM (titrated, usually from 9.22 µM), usual class: activators. 2.8% of 320,000 active; also: nearly all actives have a fitted effect of over 60% in size
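Luminescence read-out: Huh7 cells stably expressing Rab9-luciferase, treated 24 h with compound at 37 °C, then lysed with luciferase reagent for 10 min at ambient before reading.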
SMN2 splice up = qHTS Assay for Enhancers of SMN2 Splice Variant Expression | HEK293 SMN2-luciferase splicing reporter, luminescence, 30-36 h | Potency, µM (top dose mostly 46.1 µM), usual class: activators | 2.8% of 210,000 active; also: nearly all actives have a fitted effect of over 55% in size
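qHTS luciferase splicing reporter: luminescence rises when SMN2 exon 7 is included in transfected HEK293 cells. Compound exposure lasted 30-36 h at 37C, with 4.5 mM final sodium butyrate as control, followed by a ONE-Glo read.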
NPC1 prom act = qHTS Assay for NPC1 Promoter Activators | Huh7 NPC1 promoter luciferase reporter, 24 h | Potency, µM (titrated, usually from 9.22 µM), most hits filed as activators | 2.4% of 320,000 active | AID 485313, 2010; also: nearly all actives have a fitted effect of over 60% in size
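Luciferase expression driven by the NPC1 promoter was measured in stably transfected Huh7 cells after a 24 h compound incubation, using a luciferase reagent and a luminescence read.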
ELG1 genotox = qHTS screen for small molecules that induce genotoxicity in human embryonic kidney (HEK293T) cells expressing luciferase-tagged ELG1. 1.3% of 330,000 active. HEK293T ELG1-luciferase reporter, luminescence, 16 h. Potency, µM (top dose mostly 46 µM), hits mostly activators; also: nearly all actives have a fitted effect of over 60% in size
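Step 1: seed 2,000 HEK293T ELG1-luciferase cells per well. Step 2: add compound or DMSO, incubate 16 hr at 37 °C. Step 3: ONE-Glo, 30 min at room temperature, read luminescence.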
FLuc counter = qHTS profiling assay for firefly luciferase inhibitor/activator using purifed enzyme and Km concentrations of substrates (counterscreen for miR-21 project); purified FLuc, Km substrates, luminescence inhibition; Potency, µM (highest dose often 57.5 µM), most hits filed as inhibitors; 6.9% of 360,000 active; also: nearly all actives have a fitted effect of over 55% in size
Target sequence (P08659 whole entry, looked up): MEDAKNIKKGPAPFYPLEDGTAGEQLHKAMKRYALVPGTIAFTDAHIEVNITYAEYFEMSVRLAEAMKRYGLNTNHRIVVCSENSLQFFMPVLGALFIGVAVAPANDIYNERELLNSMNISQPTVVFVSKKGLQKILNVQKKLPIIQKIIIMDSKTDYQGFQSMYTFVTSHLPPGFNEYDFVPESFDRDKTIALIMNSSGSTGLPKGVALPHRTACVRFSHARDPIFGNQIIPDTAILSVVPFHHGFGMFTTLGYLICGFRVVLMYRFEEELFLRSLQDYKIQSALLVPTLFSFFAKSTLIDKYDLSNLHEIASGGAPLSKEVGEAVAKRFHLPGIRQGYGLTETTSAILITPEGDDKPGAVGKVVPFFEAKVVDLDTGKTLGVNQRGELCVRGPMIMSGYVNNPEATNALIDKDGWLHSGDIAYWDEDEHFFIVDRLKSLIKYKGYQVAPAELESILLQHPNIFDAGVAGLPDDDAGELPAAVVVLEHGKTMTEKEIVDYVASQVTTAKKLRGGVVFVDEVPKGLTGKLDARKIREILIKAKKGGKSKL
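Biochemical qHTS of compounds, final roughly 60 µM downward over six points, against 10 nM purified firefly luciferase using Km concentrations of substrates (10 uM D-luciferin, 10 uM ATP) in Tris acetate pH 7.5 buffer; luminescence output.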
ELG1 DNA repair = qHTS screen for small molecules that inhibit ELG1-dependent DNA repair in human embryonic kidney (HEK293T) cells expressing luciferase-tagged ELG1; 2.3% of 330,000 active; AID 504467, 2011; HEK293T ELG1-luciferase reporter, luminescence, 16 h; DNA damage induced by 5-fluorouridine; Potency, µM (top dose mostly 46.1 µM), hits mostly inhibitors; also: nearly all actives have a fitted effect of over 55% in size
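Quantitative HTS, concentration-response format. 2,000 cells/well co-treated with 5-fluorouridine and compound, 16 hr in 5% CO2 at 37 °C; ONE-Glo luminescence read after 30 min.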
Hits are given with their value; – = inactive; ? = inconclusive; · = not tested or not shown; [ ] = remark or other dose. Calls follow the shape of the dose curve; as a rule, active = well fitted curve in the direction sought with a large enough effect; inconclusive = small, poorly fitted or top-dose-only effect, or another doubt; inactive = no such curve, though single readings can be large; an effect the other way counts as inactive or inconclusive.

SMILES	Rab9 promoter act	SMN2 splice up	NPC1 prom act	ELG1 genotox	FLuc counter	ELG1 DNA repair
O=C(Nc1cccc(Cl)c1)O/N=C\c1ccncc1	–	·	–	–	?	–
CCN(CC)c1ccc(NC(=O)c2cc3c(OC)cccc3[nH]2)cc1	–	·	–	–	7.57µM	–
Cc1cccc(N/N=C/c2ccc(C)s2)c1	?	·	?	?	12µM	?
O=C(Nc1cnc2ccccc2c1)c1cccc(-n2cnnn2)c1	4.5µM	?	4µM	–	24µM	?
Cc1ccc2c(c1)COc1c3ccc(C(=O)N[C@@H](C)CO)cc3nn1-2	2.2µM	·	1.6µM	?	3.4µM	?
O=C(Nc1cccc(Cl)c1)c1ccc(OC(=S)N2CCOCC2)cc1	?	–	?	?	2.69µM	?
O=C(NCc1ccco1)c1cccc(NC(=O)c2ccco2)c1	–	–	–	–	–	–
O=C1NC[C@@H](c2ccccc2)OC(=O)[C@H](Cc2ccc(F)cc2)C/C=C\C[C@H]1CC(=O)N(CCO)Cc1ccccc1	·	·	·	–	·	20.6µM
CCOC(=O)C1=C(COC(=O)/C=C/c2ccccc2Cl)NC(=O)NC1C (stereo not given)	–	·	–	?	27µM	?
CCOC(=O)c1sc(NC(=O)COC(=O)c2ccco2)nc1C	–	–	–	–	?	–
O=C(Nc1nc2ccccc2[nH]1)c1ccc(Cl)c(S(=O)(=O)N2CCCC2)c1	–	–	?	–	12µM	?
O=C(COC(=O)C1=COCCO1)Nc1cc(C(F)(F)F)ccc1Cl	·	·	·	–	·	–
O=C(C1COc2ccccc2O1)N1CCc2ccccc21 (stereo not given)	3.5µM	–	3.5µM	?	21µM	?
CCC1CCCCN1C(=O)c1ccc2c(c1)N(Cc1cccc(Cl)c1)C(=O)c1ccccc1S2(=O)=O (stereo not given)	·	·	·	·	–	·
Cc1ccc(N(CC(=O)Nc2ccc3c(c2)OCCO3)S(C)(=O)=O)cc1	?	·	?	–	19µM	?
Cc1cccc(C(=O)Nc2ccc3c(c2)ncn3C)c1	1.3µM	·	1.6µM	?	9.5µM	?
COc1cc(C)c(S(=O)(=O)Nc2ccccc2F)cc1C	–	2.2µM	–	–	–	–
Oc1ccc(/C=C/c2nc(-c3ccccc3O)n(-c3ccccc3)n2)cc1	–	–	–	–	17µM	–
Cc1c(N=Cc2c(O)n(C)c(=O)c3ccccc23)c(=O)n(-c2ccccc2)n1C	–	–	–	–	–	–
CNC(=O)c1ccc(-c2ccccc2)s1	?	–	?	?	13.5µM	?
O=C(Cn1cc(S(=O)(=O)Cc2ccccc2Cl)c2ccccc21)Nc1cccc(C(F)(F)F)c1	·	·	·	·	–	·
O=C(C[C@@H]1C/C=C/CC[C@@H](Cc2ccc(F)cc2)C(=O)O[C@@H](c2ccccc2)CNC1=O)NCCO	·	·	·	–	·	7.3µM
COc1ccc(Cl)cc1C(=O)NCC(c1ccc(N(C)C)cc1)N1CCCC1 (stereo not given)	·	·	·	·	–	·
Cc1cnc(NC(=O)c2ccc(OCC3CCCO3)cc2)s1 (stereo not given)	0.13µM	2.2µM	0.5µM	?	0.76µM	?
CN1CCN(c2oc(/C=C/c3ccc(F)cc3)nc2C#N)CC1	·	–	·	·	–	·
SMILES	Rab9 promoter act	SMN2 splice up	NPC1 prom act	ELG1 genotox	FLuc counter	ELG1 DNA repair
CC(C)C[C@H](NC(=O)N1CC(=O)Nc2ccccc21)C(=O)N[C@@H](Cc1ccccc1)C(=O)O	–	·	–	–	–	–
CN(C)CCCN(C(=O)c1sc2ccccc2c1Cl)c1nc2ccc(F)cc2s1	–	18µM	–	?	4.8µM	?
COc1cccc(Nc2ncnc3sccc23)c1	?	·	?	–	16.9µM	?
CC(=O)Nc1ccc(S(=O)(=O)N/N=C/c2ccc(C)s2)cc1	?	?	–	?	11µM	?
Cc1ccc(-c2[nH]n3c(=O)c4c(nc3c2C)CCCC4)cc1	?	–	?	?	?	–
O=C(O)C1CCN(C(=O)CSc2nc3ccccc3s2)CC1	–	–	–	–	?	–
O=C1NN(c2ccc(F)cc2)C(=O)/C1=C\C=C\c1ccco1	–	–	–	–	?	–
Cc1ccc(NC(=O)Nc2nc3ccc(S(C)(=O)=O)cc3s2)cc1	–	·	–	–	–	–
COc1ccc(-n2cccc2/C=C/[N+](=O)[O-])cc1	–	–	–	–	–	23µM
CCNC(=O)COC(=O)c1cc(C)n(-c2ccccc2)c1C	?	–	–	?	?	–
CCSc1nnc2c(n1)OC(CC)N(C(C)=O)c1ccccc1-2 (stereo not given)	·	–	·	·	–	·
COc1ccc(C(=O)Nc2nnc(Cc3ccc(OC)c(OC)c3)s2)c(OC)c1	–	·	–	–	26.9µM	–
Cc1ccc(-c2nc(CS(=O)CC(=O)NC(C)CCc3ccccc3)c(C)o2)cc1 (stereo not given)	–	·	–	–	–	–
COc1ccccc1NS(=O)(=O)c1cc(NC(=O)c2cccnc2)ccc1N1CCCCC1	·	·	·	–	·	18µM
COc1ccc(N(C)C(=O)c2cc3c(s2)-c2ccc(Cl)cc2S(=O)(=O)C3)c(OC)c1	–	·	–	–[9.26 µM]	–	20.6µM
Cc1ccc(-c2cc(C(=O)N3N=C(C(F)F)CC3(O)C(F)F)c3ccccc3n2)cc1C (stereo not given)	–	–	–	–	7.6µM	?
COc1cc(NC(=O)c2cc(-c3ccc4c(c3)OCO4)on2)cc(OC)c1OC	–	–	–	–	–	–
COC(=O)c1ccc(CSc2nc(N)cc(N)n2)cc1	–	–	–	15µM	?	?
CCCCN(C)C(=O)CNC(=O)c1nn(-c2ccc(OC)cc2OC)c(=O)c2ccccc12	–	·	–	–	?	–
CCC(=O)NC1CCc2cccc(OC)c2C1 (stereo not given)	·	–	·	·	·	·
Cc1ccc(OCc2cc(C(=O)N3CCCCCCC3)no2)cc1C	?	·	?	–	?	?
Cc1ccc(C(=O)CSc2ncnc3ccccc23)o1	3.98µM	–	3.98µM	–	13.5µM	?
O=C(NCCN1C(=O)S/C(=C\c2ccc(Cl)c(Cl)c2)C1=O)c1ccc2c(c1)C(=O)N(Cc1ccncc1)C2=O	–	–	–	–	–	9.2µM
CCCC(=O)Nc1cccc(-c2nc3ncccc3o2)c1	·	3.5µM	·	·	–	·
CCOC(=O)c1c(-c2ccccc2)csc1NC(=O)c1ccc(S(=O)(=O)N2CC(C)OC(C)C2)cc1 (stereo not given)	–	–	–	–	–	–
C=CCNC(=S)Nc1sc2c(c1C(N)=O)CCCC2	–	·	–	–	15µM	?
CC(=O)NC(Cc1c[nH]c2ccccc12)C(=O)N1CCN(S(=O)(=O)c2ccccc2)CC1 (stereo not given)	–	·	–	–	–	–

Source: PubChem (National Center for Advancing Translational Sciences (NCATS))
